Test [1] is described as follows: Viability qHTS for spleen associated tyrosine kinase inhibitor (SYKi) naive MV4-11 cells (AID 1963823). Note: nearly all actives have a fitted effect of over 40% in size. An outline of the steps:
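Viability of MV4-11 AML cells lacking prior SYK inhibitor exposure is scored by CellTiter-Glo luminescence following 72 hr compound incubation at 37 C, 5% CO2, seeded at 500 cells per well.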
(In general: Quantitative high-throughput screening tests each substance at several concentrations.)

The nature of test [2]: Viability qHTS for spleen associated tyrosine kinase inhibitor (SYKi) drug resistant MV4-11 cells (AID 1963824). Note: nearly all actives have a fitted effect of over 35% in size. An outline of the steps:
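SYK-inhibitor-resistant MV4-11 AML cells were seeded at 500 per well onto compound and cultured 72 hours (37 °C, 5% CO2). CellTiter-Glo was then added, and after 10 min at room temperature, luminescence gave viability.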

Test [3] is described as follows: Cellular viability qHTS for adrenocortical cancer (ACC) cell line SW-13 (AID 1963989).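 For activity (max response): cells grown in serum-free medium with ITS supplement; % is set by controls: 0 for no effect and ±100 for the full control effect.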 Note: nearly all actives have a fitted effect of over 65% in size. Conditions: SW-13 ACC cells viability, CellTiter-Glo, 48 h; activity (max response): stronger effect = lower value. Summed up: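 SW-13 cells in ITS-supplemented serum-free DMEM were plated overnight, then exposed for 48 h at 37C to compound titrations (up to 46 uM final). Viability was read by CellTiter-Glo luminescence; four-parameter logistic fits gave IC50 and efficacy.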

The nature of test [4]: Cellular viability qHTS for adrenocortical cancer (ACC) cell line NCI-H295R (AID 1963990). Note: nearly all actives have a fitted effect of over 60% in size. Summed up: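 Luminescent ATP read-out (CellTiter-Glo, 20 min RT) after 48 h drug exposure of NCI-H295R cells; a titration up to 46 uM final. Data normalized to doxorubicin (100% inhibition) and DMSO (0%); 4-parameter fit gives IC50, max response.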

Where “and” joins values, the source holds several entries; their conditions need not be identical. Equal values may be shown once. Records with an inconclusive call do not appear. Values without a mark were called inactive. Calls of active or inactive are those of the source. Calls come from the whole dose curve; as a rule, active = well fitted curve in the direction sought with a large enough effect; inconclusive = small, poorly fitted or top-dose-only effect, or another doubt; inactive = no such curve, though single readings can be large; an effect the other way counts as inactive or inconclusive.
Potency is the fitted concentration of half-maximal effect.

Consider `C[C@]1(Cn2ccnn2)[C@H](C(=O)O)N2C(=O)C[C@H]2S1(=O)=O`, for which the Potency entry in test [1] and in test [2] was “inactive” each time. Moreover, the activity (max response) in test [3] was 2.68%.
As for `CC(=O)N[C@H]1CSSC[C@@H](C(N)=O)NC(=O)[C@H](C(C)C)NC(=O)[C@H](C)NC(=O)[C@H](Cc2cnc[nH]2)NC1=O`, the Potency entry in test [1] and in test [2] was “inactive” throughout. For the same compound, the activity (max response) in test [3] was -0.986%.
Regarding `O=C(O)c1cc(O)c(O)c(O)c1`, the Potency entry in test [1] was “inactive”. Besides, the Potency in test [2] is 13.3 µM (active). Further, the activity (max response) in test [3] is -1.2%.
In the same order, the values of `CCNC1(C(N)=O)CCN(c2ncnc3c2nc(-c2ccccc2Cl)n3-c2ccc(Cl)cc2)CC1` are 7.42 µM (active), 16.6 µM (active) and -4.01%.
In the same order, the values of `O=C(NCCc1c[nH]c2ccccc12)c1cccnc1` are 0.0019 µM (active), “inactive” and -4.89%.
In the same order, the values of `O=C(O)Cc1ccccc1Oc1ccc(Cl)cc1Cl` are “inactive”, “inactive” and 4.63%.
As for `CC1(C)OCCn2c1nc1c(N3CCOCC3)nc(-c3cnc(N)nc3)nc12`, the results for the Potency in test [1] and in test [2] were 1.32 µM (active) and 2.95 µM (active), respectively. Further, in test [3], the activity (max response) is -17.2%.
Regarding `Nc1nc(F)nc2c1ncn2C1OC(COP(=O)(O)O)C(O)C1O` (stereo not drawn), the values for the Potency in test [1] and in test [2] were 10.5 µM (active) and 14.8 µM (active), respectively. Moreover, the activity (max response) in test [3] was -0.687%.
Turning to `C=C1C(=O)OC2/C=C(/C)CC/C=C(/C)CCC12` (stereo not drawn), the values for the Potency in test [1] and in test [2] were 8.33 µM (active) and 5.25 µM (active), respectively. Also, the activity (max response) in test [3] was -9.66%.
On to `CCOc1ccc(NS(=O)(=O)c2ccc(N)cc2)nn1`, for which the Potency result in test [1] and in test [2] was “inactive” each time. Also, in test [3], the activity (max response) is 7.51%.
As to `CCO[C@H](Cc1ccc(OCCc2ccc(OS(C)(=O)=O)cc2)cc1)C(=O)O`, the Potency result in test [1] and in test [2] was “inactive” throughout. Further, the activity (max response) in test [3] was 6.74%.
Take `FC(F)(F)c1ccc(CNc2ccc(Cc3c[nH]c4ncccc34)cn2)cc1`: the Potency in test [1] is 259 nM (active) and 116 nM (active); in test [2], 206 nM (active) and 291 nM (active); in test [3], 10 µM (active).
Take `CC(C)(C)CC(C)(C)c1ccc(O)c(-n2nc3ccccc3n2)c1`: the Potency entry in test [1], in test [2] and in test [4] was “inactive” each time. Further, in test [3], the activity (max response) is 4.68%.
`C/C(=N\NC(=O)c1cccc(S(=O)(=O)N2CCOCC2)c1)c1cc(Cl)ccc1O`: the Potency in test [1] is 0.525 µM (active); in test [2], 0.742 µM (active); in test [3], 8.91 µM (active).
With `NCCCC[C@H](NC(=O)[C@@H](NC(=O)[C@H](Cc1c[nH]c2ccccc12)NC(=O)[C@H](CCCCN)NC(=O)[C@H](CCCCN)NC(=O)[C@H](Cc1c[nH]c2ccccc12)NC(=O)[C@H](Cc1c[nH]c2ccccc12)NC(=O)[C@H](CCCCN)NC(=O)[C@@H](N)CCCCN)C(c1ccccc1)c1ccccc1)C(N)=O`, the Potency is 8.33 µM (active) in test [1], 10.5 µM (active) in test [2] and 31.6 µM (active) in test [3].
As for `O=c1sn(-c2cccc3ccccc23)c(=O)n1Cc1ccccc1`, the Potency in test [1] was 14.6 µM (active); in test [2], 11.6 µM (active) and 8.33 µM (active). Moreover, the activity (max response) in test [3] is -18.3%.
`NCCCNCCSP(=O)(O)O`: the viability (% of control) in test [1] was 79.8% [at 9.25 µM]. Also, the viability, % of control in test [2] was 105% [at 9.25 µM]. Further, the activity (max response) in test [3] is 1.65%.
In the case of `CCCNC(=O)[C@H]1O[C@@H]1C(=O)N[C@H](C(=O)N1CCC[C@H]1C(=O)OC)C(C)CC` (stereo partly drawn), the Potency is 1.66 µM (active) in test [1], 0.934 µM (active) in test [2] and 10 µM (active) in test [3].
As to `CN1[C@@H]2CC[C@H]1CC(NC(=O)n1c(=O)[nH]c3ccccc31)C2` (stereo partly drawn), the Potency result in test [1] and in test [2] was “inactive” in each case. In addition, in test [3], the activity (max response) is 2.49%.
As for `CCCCCCC[N+](CC)(CC)CCCCc1ccc(Cl)cc1`, the Potency in test [1] is 1.68 µM (active); in test [2], 2.11 µM (active); in test [3], 5.8 µM (active).
For the compound `CCC1(c2cnc[nH]2)Cc2ccccc2C1`, the Potency entry in test [1] and in test [2] was “inactive” throughout. In test [3], the activity (max response) is -4.6%.
In the case of `COc1ccccc1C(=O)Nc1cc2c(cc1N1CCCC1)n(C)c(=O)n2C`, the Potency in test [1] was 8.2 µM (active); in test [2], 9.34 µM (active). For the same compound, in test [3], the activity (max response) is -26.1%.
As to `Oc1cccc(-c2c3nc(c(-c4cccc(O)c4)c4ccc([nH]4)c(-c4cccc(O)c4)c4nc(c(-c5cccc(O)c5)c5ccc2[nH]5)CC4)C=C3)c1`, the results for the Potency in test [1], in test [2] and in test [3] were 16.8 µM (active), 18.8 µM (active) and 6.51 µM (active), respectively.
`CCNCCc1ccc(CN(CC)c2cc(OC)ccc2[C@@H]2CCc3cc(O)ccc3C2)cc1`: the Potency in test [1] was 2.35 µM (active); in test [2], 2.95 µM (active); in test [3], 6.31 µM (active).
On to `CCC(=O)O[C@]1(C(=O)CCl)[C@@H](C)C[C@H]2[C@@H]3CCC4=CC(=O)C=C[C@]4(C)[C@@]3(F)[C@@H](O)C[C@@]21C`, for which the Potency in test [1] is 4.73 µM (active) and 10.5 µM (active); in test [2], 15 µM (active) and 14.8 µM (active). Further, in test [3], the activity (max response) was -11.2% and -16.8%.
Take `Cc1ccc(NC(=O)Nc2nnc(Sc3ncnc4cc(OCCCN5CCOCC5)ccc34)s2)cc1`: the Potency in test [1] was 0.0148 µM (active); in test [2], 0.0166 µM (active). Further, the activity (max response) in test [3] is -9.58%.
On to `O=S(=O)(Nc1ccc(-c2cccnc2)c2cccnc12)c1cccc(C(F)(F)F)c1`, for which the Potency in test [1] is 6.61 µM (active); in test [2], 5.25 µM (active); in test [3], 4.47 µM (active); in test [4], 3.98 µM (active).

For the origin of these results see PubChem BioAssay (NCATS).
